{"source": "the supplement of paper PMC4709259", "note": "Counter-ions that a name gives are not always drawn. ± gives the standard deviation.", "data": [{"test_system": "Jurkat", "assay": "mean cell size (FSC-A) relative to DMSO control (fraction of control); higher = larger cells", "conditions": "48 h", "procedure,_shortened": "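Jurkat cells at 600 cells/µl were incubated for 1 h and then treated for 48h with the Enzo Screen-Well FDA Approved Drug Library v2.0 at 25µM, with DMSO at 0.9% (v/v) final. Compounds that reduced counts below 20% of controls were retested in 10-fold dilutions down to 25nM. Cell count and mean cell size, taken as forward scatter area, were measured by flow cytometry relative to solvent-only controls. Each plate carried 6-12 controls, and values are means of 3 biological replicates.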", "values": [{"compound": "OCCOCCN1CCN(C2=Nc3ccccc3Sc3ccccc32)CC1", "note": "[Quetiapine Fumarate] (concentration: 25 µM)", "mean cell size": "0.929 ± 0.035"}, {"compound": "COc1ccc2c(c1)c(CC(=O)O)c(C)n2C(=O)c1ccc(Cl)cc1", "note": "[Indomethacin] (concentration: 25 µM)", "mean cell size": "0.971 ± 0.046"}, {"compound": "CC(=O)OCC(=O)[C@@]1(O)CC[C@H]2[C@@H]3CCC4=CC(=O)CC[C@]4(C)[C@@]3(F)[C@@H](O)C[C@@]21C", "note": "[Fludrocortisone Acetate] (concentration: 25 µM)", "mean cell size": "0.932 ± 0.058"}, {"compound": "Nc1nnc(-c2cccc(Cl)c2Cl)c(N)n1", "note": "[Lamotrigine] (concentration: 25 µM)", "mean cell size": "1.01 ± 0.028"}, {"compound": "CN1CCN(CCCN2c3ccccc3Sc3ccc(C(F)(F)F)cc32)CC1", "note": "[Trifluoperazine·HCl] (concentration: 2.5 µM)", "mean cell size": "1.072 ± 0.01"}, {"compound": "CN(Cc1cnc2nc(N)nc(N)c2n1)c1ccc(C(=O)N[C@@H](CCC(=O)O)C(=O)O)cc1", "note": "[Methotrexate] (concentration: 25 nM)", "mean cell size": "1.16 ± 0.035"}, {"compound": "C[C@H](N)[C@H](O)c1cccc(O)c1", "note": "[Metaraminol Bitartrate] (concentration: 25 µM)", "mean cell size": "1.04 ± 0.058"}, {"compound": "COc1ccccc1OCC(O)COC(N)=O", "note": "(centres undefined) [Methocarbamol] (concentration: 25 µM)", "mean cell size": "0.969 ± 0.057"}, {"compound": "CC(C)/N=c1\\cc2n(-c3ccc(Cl)cc3)c3ccccc3nc-2cc1Nc1ccc(Cl)cc1", "note": "[Clofazimine] (concentration: 2.5 µM)", "mean cell size": "0.952 ± 0.03"}, {"compound": "Cc1nnc(C(=O)NC(C)(C)c2nc(C(=O)NCc3ccc(F)cc3)c(O)c(=O)n2C)o1", "note": "[Raltegravir] (concentration: 25 µM)", "mean cell size": "0.9483 ± 0.0067"}, {"compound": "CN(CCOc1ccc(CC2SC(=O)NC2=O)cc1)c1ccccn1", "note": "(centres undefined) [Rosiglitazone] (concentration: 25 µM)", "mean cell size": "0.996 ± 0.063"}, {"compound": "Cn1c(=O)c2[nH]cnc2n(C)c1=O", "note": "[Aminophylline] (concentration: 25 µM)", "mean cell size": "0.96 ± 0.035"}, {"compound": "Cc1ccc(C(=O)c2cc(O)c(O)c([N+](=O)[O-])c2)cc1", "note": "[Tolcapone] (concentration: 25 µM)", "mean cell size": "0.966 ± 0.023"}, {"compound": "CC/C(=C(\\c1ccccc1)c1ccc(OCCN(C)C)cc1)c1ccccc1", "note": "[Tamoxifen Citrate] (concentration: 25 µM)", "mean cell size": "0.908 ± 0.015"}, {"compound": "C[C@@H]1NC(=O)[C@@H](N)CNC(=O)[C@H](C2CCNC(=N)N2)NC(=O)/C(=C/NC(N)=O)NC(=O)[C@H](CNC(=O)CC(N)CCCN)NC1=O.N=C1NCC[C@H]([C@@H]2NC(=O)/C(=C/NC(N)=O)NC(=O)[C@H](CNC(=O)C[C@@H](N)CCCN)NC(=O)[C@H](CO)NC(=O)[C@@H](N)CNC2=O)N1", "note": "[Capreomycin Sulfate] (concentration: 25 µM)", "mean cell size": "0.97 ± 0.044"}, {"compound": "CO[C@H]1C[C@@H]2CC[C@@H](C)[C@@](O)(O2)C(=O)C(=O)N2CCCC[C@H]2C(=O)O[C@H]([C@H](C)C[C@@H]2CC[C@@H](OCCO)[C@H](OC)C2)CC(=O)[C@H](C)/C=C(\\C)[C@@H](O)[C@@H](OC)C(=O)[C@H](C)C[C@H](C)/C=C/C=C/C=C/1C", "note": "[Everolimus] (concentration: 2.5 µM)", "mean cell size": "0.761 ± 0.015"}, {"compound": "CC(CN(C)C)CN1c2ccccc2CCc2ccccc21", "note": "(centres undefined) [Trimipramine Maleate] (concentration: 25 µM)", "mean cell size": "1.02 ± 0.022"}, {"compound": "C[C@@H](O[C@H]1OCCN(Cc2n[nH]c(=O)[nH]2)[C@H]1c1ccc(F)cc1)c1cc(C(F)(F)F)cc(C(F)(F)F)c1", "note": "[Aprepitant] (concentration: 2.5 µM)", "mean cell size": "1.08 ± 0.022"}, {"compound": "CO[C@H]1/C=C/O[C@@]2(C)Oc3c(C)c(O)c4c(O)c(c(/C=N/N5CCN(C6CCCC6)CC5)c(O)c4c3C2=O)NC(=O)/C(C)=C\\C=C\\[C@H](C)[C@H](O)[C@@H](C)[C@@H](O)[C@@H](C)[C@H](OC(C)=O)[C@@H]1C", "note": "[Rifapentine] (concentration: 25 µM)", "mean cell size": "0.887 ± 0.025"}, {"compound": "O=c1n(CCCN2CCN(c3cccc(Cl)c3)CC2)nc2ccccn12", "note": "[Trazodone·HCl] (concentration: 25 µM)", "mean cell size": "0.967 ± 0.045"}, {"compound": "CO[C@H]1C[C@@H]2CC[C@@H](C)[C@@](O)(O2)C(=O)C(=O)N2CCCC[C@H]2C(=O)O[C@H]([C@H](C)C[C@@H]2CC[C@@H](O)[C@H](OC)C2)CC(=O)[C@H](C)/C=C(\\C)[C@@H](O)[C@@H](OC)C(=O)[C@H](C)C[C@H](C)/C=C/C=C/C=C/1C", "note": "[Sirolimus (Rapamycin)] (concentration: 2.5 µM)", "mean cell size": "0.7581 ± 0.0033"}, {"compound": "O=C(O)COCCN1CCN([C@H](c2ccccc2)c2ccc(Cl)cc2)CC1", "note": "[Levocetirizine Dihydrochloride] (concentration: 25 µM)", "mean cell size": "0.961 ± 0.039"}, {"compound": "COCCCC/C(=N\\OCCN)c1ccc(C(F)(F)F)cc1", "note": "[Fluvoxamine Maleate] (concentration: 25 µM)", "mean cell size": "0.973 ± 0.046"}, {"compound": "N[C@@H](CC(=O)N1CCn2c(nnc2C(F)(F)F)C1)Cc1cc(F)c(F)cc1F", "note": "[Sitagliptin Phosphate] (concentration: 25 µM)", "mean cell size": "0.999 ± 0.021"}, {"compound": "C#C[C@]1(O)CC[C@H]2[C@@H]3CCc4cc(OC)ccc4[C@H]3CC[C@@]21C", "note": "[Mestranol] (concentration: 25 µM)", "mean cell size": "1.01 ± 0.022"}, {"compound": "Cc1nnc(SCC2=C(C(=O)O)N3C(=O)[C@@H](NC(=O)Cn4cnnn4)[C@H]3SC2)s1", "note": "[Cefazolin·Na] (concentration: 25 µM)", "mean cell size": "0.964 ± 0.048"}, {"compound": "CS(=O)(=O)CCNCc1ccc(-c2ccc3ncnc(Nc4ccc(OCc5cccc(F)c5)c(Cl)c4)c3c2)o1", "note": "[Lapatinib Ditosylate] (concentration: 25 µM)", "mean cell size": "0.924 ± 0.072"}, {"compound": "N[C@@H]1CONC1=O", "note": "[Cycloserine] (concentration: 25 µM)", "mean cell size": "0.966 ± 0.013"}, {"compound": "Cc1cccc(C)c1OCC(=O)N[C@@H](Cc1ccccc1)[C@@H](O)C[C@H](Cc1ccccc1)NC(=O)[C@H](C(C)C)N1CCCNC1=O", "note": "[Lopinavir] (concentration: 25 µM)", "mean cell size": "0.8546 ± 0.0077"}, {"compound": "OCCOCCN1CCN(C(c2ccccc2)c2ccc(Cl)cc2)CC1", "note": "(centres undefined) [Hydroxyzine Dihydrochloride] (concentration: 25 µM)", "mean cell size": "0.948 ± 0.021"}, {"compound": "O=C1Cc2cc(CCN3CCN(c4nsc5ccccc45)CC3)c(Cl)cc2N1", "note": "[Ziprasidone] (concentration: 25 µM)", "mean cell size": "0.98 ± 0.062"}, {"compound": "N=C(N)NC(=O)Cc1c(Cl)cccc1Cl", "note": "[Guanfacine·HCl] (concentration: 25 µM)", "mean cell size": "0.956 ± 0.059"}, {"compound": "Nc1ccc(C(=O)NCC(=O)O)cc1", "note": "[Aminohippurate·Na] (concentration: 25 µM)", "mean cell size": "0.995 ± 0.044"}, {"compound": "CC1=C(C(=O)O)N2C(=O)[C@@H](NC(=O)[C@H](N)c3ccccc3)[C@H]2SC1", "note": "[Cephalexin Monohydrate] (concentration: 25 µM)", "mean cell size": "0.9873 ± 0.0068"}, {"compound": "CC[C@H](C)C(=O)O[C@H]1C[C@@H](C)C=C2C=C[C@H](C)[C@H](CC[C@@H]3C[C@@H](O)CC(=O)O3)[C@H]21", "note": "[Lovastatin] (concentration: 25 µM)", "mean cell size": "1.16 ± 0.046"}, {"compound": "Clc1ccccc1CN1CCc2sccc2C1", "note": "[Ticlopidine·HCl] (concentration: 25 µM)", "mean cell size": "0.922 ± 0.011"}, {"compound": "N=C(N)NC(=O)c1nc(Cl)c(N)nc1N", "note": "[Amiloride·HCl·2H2O] (concentration: 25 µM)", "mean cell size": "0.945 ± 0.055"}, {"compound": "CCN(CC)CC(=O)Nc1c(C)cccc1C", "note": "[Lidocaine·HCl·H2O] (concentration: 25 µM)", "mean cell size": "1.01 ± 0.033"}, {"compound": "CC(=O)OCC(=O)[C@@]12OC(C)(C)O[C@@H]1C[C@H]1[C@@H]3C[C@H](F)C4=CC(=O)C=C[C@]4(C)[C@@]3(F)[C@@H](O)C[C@@]12C", "note": "[Fluocinonide] (concentration: 25 µM)", "mean cell size": "0.944 ± 0.027"}]}]}
